What follows are compounds tested against Shiga toxin 2 (Escherichia coli O157:H7) (UniProt P09385+P09386) (assay: E. coli 0.157:H7 Shiga Toxin SOP - stx2 screening assay). Conditions: 30 µM.
Type: functional
Set-up: scale not given: direction of the effect not stated beside the values

Row | Compound | Percent Effect [%]
1 | CN1CCCN(C[C@@H]2CN(C(=O)CCC3CCCC3)C[C@@H]2CO)CC1 | -19.6
2 | O=C(CCc1cccs1)N1CCCCC1Cn1cccn1 (stereo not given) | 1.06
3 | O=C(NCC1CC1)[C@@H]1CCO[C@@H]2CCN(Cc3ccco3)C[C@H]21 | -6.74
4 | Cc1ccc(CN2CCn3cc(CN(C)Cc4ccco4)nc3C2)o1 | -24.1
5 | COc1ccc(CN(C)C(=O)NCc2c(C)cc(C)[nH]c2=O)cc1 | 31.7
6 | CC(=O)N1CCOC(c2cc(N3CC(O)C3)nc(C)n2)C1 (stereo not given) | 6.14
7 | CC(NC(=O)NCCCc1n[nH]c(N)c1C#N)c1ccccc1 (stereo not given) | -17.6
8 | CN(C)C(=O)c1ccc2c(c1)N(C)C(CC(=O)NCCC(C)(C)C)CO2 (stereo not given) | 5.86
9 | CCn1ncc(CN2CCc3c(nc(-c4cccnc4)[nH]c3=O)C2)c1C | -14.2
10 | Cc1ccc(CN2CCc3c(C(=O)N(C)C)nn(C)c3C2)s1 | 3.56
11 | Cc1ccc(CN2CCOC3(CCCN(C(=O)c4ccco4)C3)C2)s1 (stereo not given) | -29.2
12 | OCC1CCCN1c1cc(NCCc2c[nH]c3ccccc23)ncn1 (stereo not given) | -28.9
13 | CCN1CCN(C2CCN(Cc3c(C)noc3C)CC2)C1=O | -30.9
14 | CC(C)Cc1cc(C(=O)NCCc2ccc(S(C)(=O)=O)cc2)[nH]n1 | -19.9
15 | OC1CCCN(Cc2c(-c3ccco3)[nH]c3ncccc23)C1 (stereo not given) | 6.33
16 | Cc1occc1C(=O)N1CCc2ncnc(-c3cnn(C)c3)c2CC1 | -3.59
17 | O=C(c1cnco1)N1CCCC(Cc2nccs2)C1 (stereo not given) | -2.47
18 | CC(=O)N1CC[C@H]2OCC[C@@]2(C(=O)NCc2ccco2)C1 | -17.2
19 | Cc1noc(C)c1-c1cnc(CC2CCN(C(=O)c3cc[nH]n3)C2)cn1 (stereo not given) | 7.65
20 | CS(=O)(=O)CCN1CCC2(CCCN(C3CCOCC3)C2=O)C1 (stereo not given) | -11.9

Row | Compound | Percent Effect [%]
21 | COCCn1nc(C(=O)N2CCCC2c2cccc(F)c2)ccc1=O (stereo not given) | 1.07
22 | Cc1cccc(CN(C)Cc2nc3c(cnn3C)c(=O)[nH]2)c1 | 35.9
23 | CC(C)c1nnc2n1CCN(Cc1csc(CC(=O)N(C)C)n1)C2 | 18.3
24 | O=C1OC2(CCN(C3CCCOC3)CC2)CN1CCc1ccccc1 (stereo not given) | -27.2
25 | CC(=O)NC(C)(C)C(=O)Nc1ncc(Cc2ccc(C)c(F)c2)s1 | -15.4
26 | CS(=O)(=O)Cc1cccc(C(=O)N2CCCC(n3cccn3)C2)c1 (stereo not given) | -47.9
27 | Cc1csc(N2CCN(C(=O)CCC(=O)c3ccc(C)s3)CC2)n1 | 8.56
28 | Cc1cnc2c(S(=O)(=O)NCC3CCN(C4CC4)C3)cccc2c1 (stereo not given) | 25.5
29 | COc1c(C2CCCN2C(=O)c2cncnc2C)c(C)nn1C (stereo not given) | -11.2
30 | Cc1ccsc1CNC(=O)Cc1c(C)nc2c(c1C)c(=O)[nH]n2C | 23.7
31 | Cc1n[nH]c(C)c1-c1cnc(CC2CCN(C)C2)cn1 (stereo not given) | -18.2
32 | CC(C)(C)c1nnc(CN2CCn3c(nnc3C3CC3)C2)o1 | -5.14
33 | CC(Cn1cccn1)NC(=O)Cc1cccs1 (stereo not given) | -16.8
34 | CCNC(=O)c1ccnc(NCC2COc3cc(OC)ccc3C2)c1 (stereo not given) | -9.33
35 | Cn1cc(-c2cnc(N3CCOCC3)nc2)cc1C(=O)NCCO | -9.13
36 | c1cnc2c(c1)cc(C1CCOCC1)n2CCN1CCOCC1 | 4.5
37 | CCC(=O)N(C)C1CCN(Cc2ncc(C)c(OC)c2C)CC1 | -19.9
38 | c1cnnc(NCC2CN(Cc3cccc4c3OCCO4)CCO2)c1 (stereo not given) | -1.74
39 | CN(Cc1ccco1)Cc1ccccc1CNC(=O)c1ccncc1 | 12.1
40 | CCN1CCCn2c(nc(CNC(=O)c3ccsc3)cc2=O)C1 | 11.3
